Compound activity from PubChem.
Rows were chosen to be rich in hits. Some 21% of all compounds tested hit in one or more screens of this group.
DT40 TDP1 no CPT: qHTS for Inhibitors of human tyrosyl-DNA phosphodiesterase 1 (TDP1): qHTS in cells in absence of CPT; DT40 Tdp1-/- hTDP1 cells, no CPT, ATP luminescence, 48 h; Potency, µM (doses to about 46.2 µM), inactives show top-dose activity change, negative = growth inhibition, actives largely listed as inhibitors; hit rate 15% among 420,000; also: potency is read from the fitted curve at half-maximal effect; nearly all actives have a fitted effect of over 55% in size
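Seeded 400 DT40-hTDP1 cells/well (vehicle DMSO, no 20 nM CPT); pinned compounds; ≥48 hr at 37 °C; CellTiter-Glo luminescence as viability measure.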
ELG1 DNA repair: ELG1-dependent DNA repair inhibition; Potency, µM (highest dose often 46.1 µM), without a hit: at the highest dose activity change, negative = inhibition, hits mostly inhibitors; HEK293T ELG1-luciferase reporter, luminescence, 16 h; DNA damage induced by 5-fluorouridine; hit rate 2.3% among 330,000; AID 504467; also: potency is read from the fitted curve at half-maximal effect; nearly all actives have a fitted effect of over 55% in size
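In this reporter screen, reduction of luminescence relative to DMSO vehicle indicated activity. Compounds and 5-fluorouridine were added together to 2,000 cells per well, incubated for 16 hr at 37 °C, then developed with ONE-Glo.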
IL1B secr inh: inflammasome signaling inhibition, IL-1 beta readout | THP-1 LPS/ATP IL-1B secretion, AlphaLISA, 16 h; stronger effect = lower value | activity change, % at 57.5 µM | hit rate 4.7% among 360,000; in the data active = activity change below about -50%; inconclusive = mostly about -30% to -49%
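Secreted IL-1B measured by AlphaLISA bead assay after 16 h compound exposure of THP-1 cells; compounds (final up to 57.5 uM) added 1 h before LPS (250 ng/mL) and ATP (1.25 mM) stimulation; lower signal means less secretion.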
TDP1 cell CPT: growth inhibition of DT40 Tdp1-/-;hTDP1 cells with camptothecin (screen for TDP1 inhibitors). chicken DT40 Tdp1-/-;hTDP1 cells + 20 nM CPT, ATP luminescence, 48 h. Potency, µM (highest dose often 46.2 µM), for inactives: at the top dose activity change, negative = growth inhibition, actives largely listed as inhibitors. hit rate 12% among 420,000. AID 686979; also: potency is read from the fitted curve at half-maximal effect; nearly all actives have a fitted effect of over 55% in size
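Chicken DT40 Tdp1-/- cells complemented with human TDP1, 400 cells/well, exposed to compounds plus 20 nM camptothecin for at least 48 h at 37 C; viability read as ATP content by CellTiter-Glo luminescence.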
RORgamma inh: blocks mouse ROR gamma transcriptional activity; P51450; Drosophila S2 Gal4-RORgamma UAS-luciferase reporter, 20 h; Potency, µM (highest dose often 53.6 µM), without a hit: top-dose activity change, negative = inhibition, hits mostly inhibitors; hit rate 5.4% among 310,000; AID 2551; also: potency is read from the fitted curve at half-maximal effect; nearly all actives have a fitted effect of over 60% in size
Target sequence (P51450 whole entry, looked up, the tested form may be a part): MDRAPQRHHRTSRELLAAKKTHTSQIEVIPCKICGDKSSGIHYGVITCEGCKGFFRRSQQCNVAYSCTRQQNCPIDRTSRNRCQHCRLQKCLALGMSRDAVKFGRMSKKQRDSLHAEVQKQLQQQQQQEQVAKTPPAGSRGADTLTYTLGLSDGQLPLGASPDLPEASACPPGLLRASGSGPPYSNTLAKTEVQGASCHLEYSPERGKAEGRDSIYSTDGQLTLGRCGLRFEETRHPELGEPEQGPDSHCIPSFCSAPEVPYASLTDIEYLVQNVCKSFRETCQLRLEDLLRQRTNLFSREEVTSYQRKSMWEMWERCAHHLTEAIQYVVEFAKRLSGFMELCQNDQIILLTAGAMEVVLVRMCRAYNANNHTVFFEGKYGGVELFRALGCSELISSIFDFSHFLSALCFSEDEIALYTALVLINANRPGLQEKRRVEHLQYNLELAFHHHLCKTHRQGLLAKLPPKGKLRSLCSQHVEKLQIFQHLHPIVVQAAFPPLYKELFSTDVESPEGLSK
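ROR gamma transcriptional activity was tracked as Gal4-UAS luciferase output in stably transfected Drosophila Schneider cells, with compound added 1 hr before 700 uM copper sulfate induction and a 20 hr ambient-temperature incubation.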
VP16 counter: Gal4-VP16 reporter inhibition counter-screen. Drosophila S2 Gal4-VP16 UAS-luciferase, luminescence, 20 h. Potency, µM (top dose mostly 53.6 µM), without a hit: at the top dose activity, negative = inhibition, hits mostly inhibitors. hit rate 3.5% among 310,000;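 also: Gal4-VP16 expression switched on by copper sulfate through the metallothionein promoter; potency is read from the fitted curve at half-maximal effect; nearly all actives have a fitted effect of over 50% in size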
Starred values were filed as active, the others as inactive; ? = inconclusive; nt = no result shown; [ ] = dose if it differs, or a comment. Unless noted, calls follow the shape of the dose curve; as a rule, active = well fitted curve in the direction sought with a large enough effect; inconclusive = small, poorly fitted or top-dose-only effect, or another doubt; inactive = no such curve, though single readings can be large; an effect the other way counts as inactive or inconclusive. % is scaled to controls: 0 for no effect and ±100 for the full control effect.

SMILES	DT40 TDP1 no CPT	ELG1 DNA repair	IL1B secr inh	TDP1 cell CPT	RORgamma inh	VP16 counter
CCOC(=O)C1=C(C)N(C)C(=S)NC1c1ccc(Cl)cc1 (configuration not stated)	-46.2%	?	-4.7	?	?	3.55µM*
CCOc1ccc(NC(=O)c2sc(N3CCOCC3)nc2-c2ccccc2)cc1	23.1µM*	?	-9.4	?	?	-9.1%
CN(C)c1ncnc2c1ncn2C1OC(CO)C(O)C1O (configuration not stated)	2.91µM*	?	34.9	2.91µM*	12.8%	-1.4%
CCOC(=O)C1=C(C)C(c2ccccc2O)NC(=O)N1 (configuration not stated)	-0.2%	-3.3%	-2.9	3.4%	23.9%	1.8%
O=C(NC(Cc1cn(Cc2ccccc2)cn1)C(=O)O)OCC1c2ccccc2-c2ccccc21 (configuration not stated)	13µM*	nt	-7.3	14.6µM*	nt	nt
COC1C=CC(CNC(=O)c2cc3c(=O)n4cccc(C)c4nc3n2C)(OC)O1 (configuration not stated)	-15.0%	-15.9%	-11.0	16.4µM*	24.5%	-9.1%[10 µM]
Cc1cccc(OCC(=O)N2CCc3ccccc3C2)c1C	?	nt	-8.2	?	nt	nt
CN(Cc1cnn(-c2ccccc2)c1)C(=O)c1cccc(S(=O)(=O)N(C)c2ccccc2)c1	16.4µM*	nt	-23.3	18.4µM*	nt	nt
COc1ccc(N2C(=O)CC(Sc3nccc(C)n3)C2=O)cc1 (configuration not stated)	-29.5%	6.6%	1.6	-21.6%	-13.0%	?
CCN(CC)S(=O)(=O)c1cc(NC(=O)c2ccc(Br)s2)ccc1C	16.4µM*	?	0.0	?	12.6%	-11.7%
C[C@@H]1c2ccccc2CN1CC1=NCCN1	-27.7%	nt	nt	?	-33.1%	-4.9%
CCc1nc(Nc2ccc(O)cc2)c2oc3ccccc3c2n1	?	16.4µM*	-88.9*	?	-24.5%	3.1%
O=C(Nc1ccc(F)cc1Cl)C1Cc2ccccc2N1C(=O)c1ccccc1 (configuration not stated)	-22.1%	nt	nt	-4.6%	nt	nt
O=[N+]([O-])c1cccc(-c2n[nH]c(=S)n2Cc2ccccc2)c1	?	21.5%	23.2	-18.5%	7.08µM*	?
COc1ccc(C(=O)NC(=S)NNC(=O)CNC(=O)C2CCCCC2)cc1	-21.8%	20.2%	17.4	2.0%	-41.6%	-10.9%
O=S(=O)(NOCc1ccc(Cl)cc1)c1ccc(Cl)cc1	-29.7%	-1.5%	0.9	-17.2%	4.5%	-4.4%
COC(=O)C1=C[C@@H](C(=O)OC)C2C3=C(C(=O)[C@@]2(C)NC(=O)c2ccccc2)[C@H](c2ccccc2)[C@@H]2C(=O)N(c4ccccc4)C(=O)[C@@H]2[C@@H]3C1 (some centres not stated)	nt	nt	nt	nt	-9.5%	0.5%
CCCNC(=O)C1(C)CCCN(Cc2c(F)cccc2F)C1 (configuration not stated)	?	nt	0.0	-26.7%	nt	nt
COc1ccc2cnn(-c3ccccc3C)c(=O)c2c1OC	7.31µM*	-0.4%	19.8	10.3µM*	5.1%	-11.4%
COC(=O)[C@@H]1CC[C@H](C)[C@@H](c2ccc(C)cc2)N1C(=O)c1ccc(/C=N/O[C@@H](C)CN2CCCCc3nc(C)c(C)cc32)cc1	nt	?	nt	nt	?	20µM*
